Values joined by “and” are separate entries in the source; they are usually repeats but may differ in a detail not shown here. Equal values may be shown once. Out of some 5,500 compounds screened, about 2,000 (36%) were called active. About 18% were inconclusive and are not listed. Cut-off read from the data, not from the text of the source: active = normalized growth mostly below about 0.91 (no sharp cut-off); inconclusive = no clear call, values can overlap the other calls; inactive = mostly above about 0.92. The list shows a part of the results.
Assay: chemical genetic growth profiling, strain panel (AID 1159580);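 note: tested at 20 µM; growth read once vehicle control cultures reached saturation at 30 °C; 1 = growth at the plate median or of vehicle wells; lower values mean less growth of the strain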
Conditions: S. cerevisiae deletion strains, growth OD

Measured: normalized growth

CC(=O)Nc1ccc(O)cc1
inactive: locus YAL021C, strain ccr4, hits give low values 1.02 | locus YAL026C, strain drs2, hits give low values 1.02 | locus YAL030W, strain snc1, hits give low values 1.02 | locus YBL061C, strain skt5, hits give low values 1.02 | locus YBR009C, strain hhf1, hits give low values 1.01 | locus YBR021W, strain FUR4, hits give low values 1.09 | locus YBR023C, strain chs3, hits give low values 1.02 | locus YBR171W, strain sec66, hits give low values 1.02 | locus YBR229C, strain ROT2, hits give low values 0.985 | locus YBR231C, strain swc5, hits give low values 1.02 | locus YBR279W, strain paf1, hits give low values 1 | locus YCL011C, strain gbp2, hits give low values 1.01 | locus YCL016C, strain dcc1, hits give low values 1.01 | locus YCL029C, strain bik1, hits give low values 0.979 | locus YCL069W, strain vba3, hits give low values 1.01 | locus YCR088W, strain abp1, hits give low values 1.01 | locus YDL005C, strain med2, hits give low values 1.02 | locus YDL035C, strain GPR1, hits give low values 0.984 | locus YDL040C, strain nat1, hits give low values 1.01 | locus YDL074C, strain BRE1, hits give low values 1.05 | locus YDL101C, strain DUN1, hits give low values 1.01 | locus YDL134C, strain PPH21, hits give low values 0.985 | locus YDL185W, strain tfp1, hits give low values 0.935 | locus YDL192W, strain arf1, hits give low values 0.981 | locus YDR001C, strain nth1, hits give low values 1.02 | locus YDR069C, strain doa4, hits give low values 1.02 | locus YDR101C, strain arx1, hits give low values 0.988 | locus YDR137W, strain rgp1, hits give low values 1.01 | locus YDR159W, strain sac3, hits give low values 1.01 | locus YDR162C, strain NBP2, hits give low values 0.951 | locus YDR195W, strain ref2 1.01 | locus YDR297W, strain sur2, hits give low values 1.02 | locus YDR318W, strain mcm21, hits give low values 0.973 | locus YDR334W, strain swr1, hits give low values 1.02 | locus YDR335W, strain msn5, hits give low values 1.01 | locus YDR388W, hits give low values 0.988 | locus YDR392W, strain spt3, hits give low values 0.993 | locus YDR502C, strain sam2, hits give low values 1 | locus YEL003W, strain gim4, hits give low values 1.03 | locus YEL037C, strain rad23, hits give low values 1.02 | locus YEL061C, strain CIN8 (second series), hits give low values 1.01 | locus YEL061C, strain CIN8, hits give low values 0.971 | locus YER015W, strain faa2, hits give low values 1 | locus YER016W, strain bim1, hits give low values 0.987 | locus YER110C, hits give low values 0.992 | locus YER111C, strain swi4, hits give low values 1.01 | locus YER155C, strain BEM2 (second series), hits give low values 1.02 | locus YER155C, strain BEM2, hits give low values 0.978 | locus YER167W, strain BCK2, hits give low values 0.991 | locus YFR010W, strain ubp6, hits give low values 1.01 | locus YGL078C, strain dbp3, hits give low values 0.936 | locus YGL086W, strain mad1, hits give low values 0.987 | locus YGL167C, strain pmr1, hits give low values 1.03 | locus YGL173C, strain kem1, hits give low values 1.02 | locus YGL227W, strain vid30, hits give low values 1.02 | locus YGL240W, strain doc1, hits give low values 1.01 | locus YGL248W, strain PDE1, hits give low values 0.982 | locus YGL253W, strain hxk2, hits give low values 1.01 | locus YGR135W, strain pre9, hits give low values 0.996 | locus YGR229C, strain SMI1, hits give low values 0.972 | locus YGR252W, strain gcn5, hits give low values 1.16 | locus YHR013C, strain ard1, hits give low values 1.02 | locus YHR027C, strain rpn1, hits give low values 1.01 | locus YHR030C, strain SLT2, hits give low values 0.985 and 0.986 | locus YHR079C, strain IRE1 (second series), hits give low values 0.987 | locus YHR079C, strain IRE1, hits give low values 0.986 | locus YHR094C, strain hxt1, hits give low values 0.979 | locus YHR129C, strain ARP1, hits give low values 0.977 | locus YHR142W, strain chs7, hits give low values 1.01 | locus YHR200W, strain rpn10, hits give low values 0.983 | locus YIL066C, strain RNR3, hits give low values 0.977 | locus YIL073C, strain SPO22, hits give low values 1.04 | locus YIL125W, strain kgd1, hits give low values 0.944 | locus YIR030C, strain dcg1, hits give low values 0.977 | locus YJL092W, strain hpr5, hits give low values 1 | locus YJL095W, strain BCK1 (second series), hits give low values 1.02 | locus YJL095W, strain BCK1, hits give low values 1 and 0.986 | locus YJL115W, strain asf1, hits give low values 1.02 | locus YJL129C, strain trk1, hits give low values 1.01 | locus YJL134W, strain LCB3, hits give low values 0.981 | locus YJL154C, strain vps35, hits give low values 1.01 | locus YJL164C, strain tpk1, hits give low values 0.997 | locus YJL166W, strain qcr8, hits give low values 1 | locus YJL168C, strain set2, hits give low values 0.975 | locus YJL187C, strain SWE1 (second series), hits give low values 1.01 | locus YJR043C, strain POL32, hits give low values 0.978 | locus YJR066W, strain TOR1, hits give low values 0.99

From PubChem BioAssay AID1159580 (chemical genetic matrix, 2015)
